# In the library only some 6.7% were active in any assay of this set; here they are far more common.
# Pf Dd2 growth: blocks growth of Plasmodium falciparum Dd2 parasites. actives 2.3% (n = 94,000). activity change, % at 10 µM. P. falciparum Dd2 growth, SYBR Green, 72 h; hits give low values; in the data active means activity change below about -80%; inconclusive means no clear call, values can overlap the other calls
# T cruzi growth-1: blocks T. cruzi growth in NIH3T3 culture; T. cruzi beta-gal in NIH3T3, GalScreen luminescence, 90 h; AID 624255; inhibition, % at 8.34 µM; actives 5.9% (n = 77,000);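 active means mean inhibition above about 93%, with at least 55% of replicates each passing it, limit read from the data, passing the limit was not always enough; inconclusive means only one of those two conditions holds; inactive means neither condition holds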
# C diff growth: blocks growth of Clostridium difficile | growth activity, negative = inhibition, % at 16 µg/mL (by protocol) | actives 0.25% (n = 86,000) | Clostridium difficile clinical isolate growth, OD600, 24 h; hits give low values;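 active means mean growth activity at or below -80% and every replicate also at or below -80%; inconclusive means mean at or below -80% but some replicate above -80%; inactive means mean growth activity above -80%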
# T cruzi growth-2: Trypanosoma cruzi proliferation inhibition; shares compounds with T cruzi growth-1; T. cruzi beta-gal in NIH3T3, GalScreen luminescence, 90 h; actives 72% (n = 5,600); inhibition, % at 8.35 µM;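 active means mean replicate inhibition above about 95% and at least 55% of replicates individually reaching it, limit read from the data; inconclusive means only one of the two criteria is met; inactive means neither criterion is met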
# T cruzi growth-3: blocks T. cruzi growth in NIH3T3 host cells; T. cruzi beta-gal in NIH3T3, GalScreen luminescence, 90 h; AID 651740; inhibition, % at 2.09 µM; actives 21% (n = 5,600); shares compounds with T cruzi growth-1;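 active means mean inhibition above about 95%, with at least 55% of replicates also reaching it, limit read from the data; inconclusive means meets just one of the two conditions; inactive means meets neither condition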
# NIH3T3 tox: NIH/3T3 (mouse) viability loss; shares compounds with T cruzi growth-1; cytotoxicity (signal decrease), % at 8.35 µM; NIH/3T3 viability, CellTiter-Glo ATP luminescence, 90 h; actives 14% (n = 5,600); AID 651742;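 active means mean signal decrease across replicates above about 35% based on untreated-well scatter, with enough replicates individually passing, limit read from the data; inconclusive means no rule stated though some were filed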
# 3T3 cytotox 2: cytotoxicity in mouse NIH/3T3 fibroblasts; shares compounds with T cruzi growth-1; NIH/3T3 viability, CellTiter-Glo ATP luminescence, 90 h; inhibition, % at 24.9 µM; actives 56% (n = 5,600); AID 651744;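 active means mean loss of cell viability signal at or above a set limit, and enough replicates individually reaching it; inconclusive means meets only the mean limit or only the replicate share; inactive means meets neither condition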
# A number is an active result; n = inactive; u = inconclusive; x = no result given.
SMILES,Pf Dd2 growth,T cruzi growth-1,C diff growth,T cruzi growth-2,T cruzi growth-3,NIH3T3 tox,3T3 cytotox 2
C[C@@H]1CCCCO[C@H](CN(C)C(=O)NC2CCCCC2)[C@H](C)CN([C@H](C)CO)C(=O)c2cc(NS(=O)(=O)c3ccccc3)ccc2O1,u,105.6,n,n,n,n,n
CCCN1C[C@H](C)[C@H](OC)CN(C)C(=O)c2cc(NC(=O)CC)ccc2OC[C@H]1C,x,n,x,x,x,x,x
C[C@H]1CN([C@@H](C)CO)C(=O)c2cc(-c3cccnc3)cnc2O[C@@H]1CN(C)Cc1ccc(Oc2ccccc2)cc1,n,u,n,106.8,n,n,103.8
C[C@H](O)C#Cc1ccc2c(c1)O[C@H](CN(C)C(=O)c1ccccc1)[C@H](C)CN([C@@H](C)CO)S2(=O)=O,n,n,n,x,x,x,x
CCCC#Cc1ccc2c(c1)O[C@@H](CN(C)Cc1ccncc1)[C@H](C)CN([C@@H](C)CO)S2(=O)=O,-86.8,120.9,n,101.0,107.1,62.9,103.7
COc1ccc(S(=O)(=O)N(C)C[C@H]2OCCCC[C@@H](C)Oc3ccc(NS(=O)(=O)c4ccc(F)cc4)cc3C(=O)N([C@@H](C)CO)C[C@@H]2C)cc1,n,104,n,103,n,n,n
O=C(C1CC1)N1CC(=O)N2[C@H](CO)[C@H](c3ccc(Br)cc3)[C@H]2C1,n,x,n,x,x,x,x
COc1cccc(C#Cc2ccc([C@H]3[C@@H](CO)N(C(=O)C4CC4)[C@H]3C#N)cc2)c1,n,98.0,n,103.4,113.2,n,n
COc1ccc(NC(=O)N(C)C[C@H]2OCCCC[C@@H](C)Oc3ccc(NS(=O)(=O)c4c(C)noc4C)cc3C(=O)N([C@H](C)CO)C[C@H]2C)cc1,n,n,n,x,x,x,x
CCCC#Cc1ccc2c(c1)O[C@H](CN(C)Cc1ccncc1)[C@@H](C)CN([C@H](C)CO)S2(=O)=O,n,117.5,n,98.3,u,36.8,103.6
O=C(C[C@H]1CC[C@H](NC(=O)Nc2cccc(F)c2)[C@H](CO)O1)NCC1CC1,n,n,x,x,x,x,x
N#C[C@H]1[C@H](c2ccc(C#CC3CCCC3)cc2)[C@@H](CO)N1S(=O)(=O)c1ccccc1,n,100.0,n,95.5,99.2,n,105.7
O=C(C[C@@H]1C=C[C@H](NC(=O)C2CCOCC2)[C@H](CO)O1)NCC1CC1,n,n,x,x,x,x,x
C[C@H]1CN([C@@H](C)CO)C(=O)c2cccc(NC(=O)c3nc4ccccc4s3)c2O[C@H]1CN(C)C(=O)Nc1cccc2ccccc12,n,n,x,x,x,x,x
C[C@H]1CN([C@@H](C)CO)C(=O)c2cc(NS(=O)(=O)c3ccccc3)ccc2O[C@@H]1CN(C)C(=O)Nc1cccc2ccccc12,n,n,n,x,x,x,x
C[C@H]1CN([C@@H](C)CO)C(=O)c2cccc(NS(=O)(=O)c3ccc(F)cc3)c2O[C@@H]1CN(C)S(=O)(=O)c1ccccc1,n,n,n,x,x,x,x
Cc1ccc(S(=O)(=O)N2CC[C@H]3[C@H](CO)Nc4ccc(-c5ccccc5F)cc4[C@H]32)cc1,n,u,n,102.9,n,46.4,84.8
O=C(c1ccccn1)N1CC[C@@H]2[C@H]1c1cc(-c3ccccc3F)ccc1N[C@@H]2CO,n,n,n,x,x,x,x
CCc1csc(N2[C@H](C#N)[C@@H](c3ccc(-c4cccc(F)c4)cc3)[C@H]2CO)n1,n,100.4,n,108.1,n,n,31.4
O=C(C1CCCC1)N1CCCCN2[C@@H](CO)[C@H](c3ccc(C#CC4CC4)cc3)[C@@H]2C1,n,121.3,n,110.4,n,40.2,81.9
COc1cccc(S(=O)(=O)N[C@@H]2C=C[C@H](CC(=O)NCc3ccccc3)O[C@@H]2CO)c1,n,x,n,x,x,x,x
C[C@@H]1CCCCO[C@@H](CN(C)CC2CCCCC2)[C@@H](C)CN([C@H](C)CO)C(=O)c2cc(NC(=O)Nc3ccc(C(F)(F)F)cc3)ccc2O1,n,n,n,x,x,x,x
CNC(=O)C[C@@H]1CC[C@H]2[C@@H](COC[C@H](O)CN2C(=O)Nc2ccc(Cl)c(Cl)c2)O1,n,n,n,x,x,x,x
Cc1cccc(S(=O)(=O)N2C[C@@H]3[C@H](c4ccccc42)[C@H](CO)N3Cc2ccc3c(c2)OCO3)c1,n,109,n,101,108,n,n
COc1ccc2c3c(n(C)c2c1)[C@@H](CO)N(C(=O)Nc1ccccc1F)CC31CN(C)C1,n,x,x,x,x,x,x
SMILES,Pf Dd2 growth,T cruzi growth-1,C diff growth,T cruzi growth-2,T cruzi growth-3,NIH3T3 tox,3T3 cytotox 2
C[C@H]1CN([C@@H](C)CO)C(=O)c2cc(C3=CCCCC3)cnc2O[C@@H]1CN(C)C(=O)c1ccncc1,n,n,n,x,x,x,x
Cc1ccc(S(=O)(=O)N2CC[C@@H]3[C@@H](CO)Nc4ccc(Br)cc4[C@@H]32)cc1,n,n,n,x,x,x,x
COc1ccc(NC(=O)Nc2ccc3c(c2)[C@H]2C[C@@H](CC(=O)N(C)C)O[C@@H](CO)[C@H]2O3)cc1,n,n,n,x,x,x,x
C[C@H](CO)N1C[C@H](C)[C@H](CN(C)Cc2ccc(Oc3ccccc3)cc2)Oc2ncc(-c3cccnc3)cc2C1=O,n,n,n,x,x,x,x
CNC(=O)C[C@H]1CC[C@@H]2[C@H](COc3ccc(NC(=O)Cc4cccs4)cc3C(=O)N2C)O1,n,n,n,x,x,x,x
O=S(=O)(Cc1ccccc1)N1CCCCN2[C@H](CO)[C@@H](c3ccc(C#Cc4ccccc4)cc3)[C@@H]2C1,n,n,n,x,x,x,x
COc1ccc(CN(C)C[C@H]2OCCCC[C@@H](C)Oc3ccc(NC(=O)CCC(F)(F)F)cc3C(=O)N([C@@H](C)CO)C[C@@H]2C)cc1,n,n,n,x,x,x,x
COc1ccccc1CN1[C@@H]2c3ccc(C4=CCCC4)c(=O)n3C[C@H]1[C@H](CO)[C@H]2C(=O)N(C)C,x,142,n,n,n,n,38
CN1c2ccc(C#Cc3cccnc3)cc2[C@@H]2[C@@H](CCN2C(=O)C2CC2)[C@H]1CO,n,99,n,96,n,n,25
C[C@@H]1CN([C@@H](C)CO)C(=O)c2cccc(N(C)C)c2O[C@H]1CN(C)C(=O)Nc1ccc2c(c1)OCO2,n,n,n,x,x,x,x
O=C(Nc1ccc(F)cc1)N1CCCCN2[C@H](C1)[C@H](c1ccc(C#Cc3ccccc3)cc1)[C@@H]2CO,-89,123,n,102,n,n,76
O=S(=O)(c1ccccc1)N1C[C@@H]2[C@H](c3ccccc31)[C@H](CO)N2Cc1ccc(F)cc1,n,n,n,x,x,x,x
O=S(=O)(c1ccc(F)cc1)N1CCCCN2[C@H](CO)[C@@H](c3ccc(-c4ccccc4)cc3)[C@@H]2C1,n,n,n,x,x,x,x
Cc1ccc(S(=O)(=O)N(C)C[C@@H]2OCCCC[C@H](C)Oc3ccc(NS(=O)(=O)c4ccc(F)cc4)cc3C(=O)N([C@@H](C)CO)C[C@@H]2C)cc1,n,n,n,x,x,x,x
COc1ccc(S(=O)(=O)Nc2ccc3c(c2)C(=O)N([C@H](C)CO)C[C@H](C)[C@H](CN(C)S(=O)(=O)c2ccc(F)cc2)OCCCC[C@H](C)O3)cc1,n,n,n,x,x,x,x
COc1ccc(S(=O)(=O)N2CCCCN3[C@H](CO)[C@H](c4ccc(C#CCC(C)C)cc4)[C@@H]3C2)cc1,n,u,n,n,u,41.2,67.1

# Compound activity as filed in PubChem.
